NOD2 RIPK2 PPI = blocks binding of human NOD2 to RIPK2; CHO BLA complementation NOD2-RIPK2, CCF4 ratio; inhibition, % at 4.98 µM; AID 624267; 0.38% of 360,000 active; O43353; in the data active = inhibition above about 21%
Target sequence (O43353 whole entry, looked up): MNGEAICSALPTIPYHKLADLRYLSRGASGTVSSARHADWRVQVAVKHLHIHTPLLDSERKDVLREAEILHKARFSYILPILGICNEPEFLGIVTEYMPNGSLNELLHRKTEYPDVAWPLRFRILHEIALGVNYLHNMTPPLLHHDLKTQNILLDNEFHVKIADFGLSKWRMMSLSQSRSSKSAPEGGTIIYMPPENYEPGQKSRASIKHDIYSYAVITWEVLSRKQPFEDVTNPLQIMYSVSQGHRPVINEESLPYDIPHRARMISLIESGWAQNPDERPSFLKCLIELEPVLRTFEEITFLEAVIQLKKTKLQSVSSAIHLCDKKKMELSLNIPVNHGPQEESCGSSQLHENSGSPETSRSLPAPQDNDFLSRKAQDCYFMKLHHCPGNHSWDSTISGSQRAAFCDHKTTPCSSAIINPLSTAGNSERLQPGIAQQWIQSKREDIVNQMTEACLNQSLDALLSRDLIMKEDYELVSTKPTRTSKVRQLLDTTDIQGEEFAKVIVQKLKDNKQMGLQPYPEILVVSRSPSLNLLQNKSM
GC-B act = GC-B (human) receptor activation; P20594; HEK293-GC-B cells, CNP EC30, cGMP TR-FRET; 0% at EC30 CNP, 100% saturating CNP; activation, % at 10 µM; 0.11% of 370,000 active; AID 1920062;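 active = activation at 10 µM reaching about 35% in either raw or pattern-adjusted values, limit read from the data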
GC-A act = GC-A (human) enzyme activation. P16066. HEK293 GC-A cells, cGMP TR-FRET, EC30 ANP; 0% at EC30 ANP, 100% saturating ANP. activation, % at 10 µM. 0.14% of 370,000 active. AID 1671463; in the data active = activation above about 40%
TLR4-MyD88 BLA = TLR4-MyD88 interaction inhibition in cells. O00206+Q99836. HeLa CL3-4 TLR4/MyD88 BLA complementation, FRET ratio. inhibition, % at 8.4 µM. 0.18% of 200,000 active; in the data active = inhibition above about 25%
TLR9-MyD88 inh = inhibitors of human TLR9-MyD88 binding; Q9NR96+Q99836; CHO BLA complementation TLR9-MyD88, CCF4 FRET ratio; inhibition, % at 4.98 µM; 0.21% of 340,000 active; AID 504734;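 active = inhibition above the mean over all tested compounds plus 3 SD, cut at about 21% in these data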
Neddylation inh = inhibitors of human cullin neddylation. inhibition, % at 25 µM. TR-FRET cullin neddylation, biochemical. 0.58% of 360,000 active. P61081+Q13564; in the data active = inhibition above about 36%
TLR9-MyD88 cf = confirmation of human TLR9-MyD88 binding inhibitors. shares compounds with TLR9-MyD88 inh. CHO TLR9/MyD88 BLA complementation, CCF4 FRET ratio. inhibition, % at 4.98 µM. 51% of 680 active. AID 540250;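 active = mean inhibition across three repeats above about 21% taken from the earlier screen, limit read from the data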;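 note: blue over green emission ratio reports constitutive TLR9 MyD88 association via BLA complementation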
BLA counter-1 = non-selective beta-lactamase inhibitors in TLR9-MyD88 counter-screen; inhibition, % at 4.98 µM; CHO-BLA cells, CCF4 FRET ratio, BLA reporter; AID 540251; shares compounds with TLR9-MyD88 inh; 7% of 680 active;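 active = mean inhibition above a 50% cutoff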;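 note: counterscreen of TLR9-MyD88 hits on CMV-driven BLA in CHO-K1 cells; higher means less blue over green ratio so more BLA blockade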
TLR9 CHO cytotox = CHO cell toxicity counter-screen for TLR9-MyD88 inhibitors. shares compounds with TLR9-MyD88 inh. TLR9-MyD88 CHO cells cytotoxicity, luminescence. inhibition, % at 4.98 µM. 39% of 680 active; in the data active = inhibition above about 11%
NOD2-RIPK2 conf = confirmation of human NOD2-RIPK2 interaction inhibitors | 70% of 1,200 active | CHO cells, NOD2-RIPK2 BLA complementation, CCF4 FRET | inhibition, % at 4.98 µM | shares compounds with NOD2 RIPK2 PPI;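 active = mean inhibition across replicates above a set limit taken from the earlier primary screen, cut at about 21% in these data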
BLA counter-2 = NOD2-RIPK2 counterscreen BLA reporter activity | shares compounds with NOD2 RIPK2 PPI | CHO BLA reporter, CCF4 FRET ratio | inhibition, % at 4.98 µM | 57% of 1,200 active | AID 624371;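 active = mean inhibition above the low-control mean inhibition plus three low-control SD, cut at about 11% in these data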
A number is an active result; - = inactive; . = no result given. Rows were chosen to be rich in hits. Some 1.2% of all compounds tested hit in one or more screens of this group.

SMILES	NOD2 RIPK2 PPI	GC-B act	GC-A act	TLR4-MyD88 BLA	TLR9-MyD88 inh	Neddylation inh	TLR9-MyD88 cf	BLA counter-1	TLR9 CHO cytotox	others
COc1ccc(CNS(=O)(=O)c2cc3c(cc2Br)CC(C)N3C(C)=O)cc1 (configuration not stated)	.	-	-	.	.	.	.	.	.
Cc1ccc2c(c1)/C(=N/OS(=O)(=O)c1ccccc1)CCS2	-	-	-	-	-	-	.	.	.
C/C(=N\NC(=S)NC1CCCCC1)c1cccc(Br)c1	32.3	-	-	-	-	-	.	.	.	NOD2-RIPK2 conf=-;BLA counter-2=-
Cc1ccc(C(=O)O)cc1N1C(=O)c2cccc3c([N+](=O)[O-])ccc(c23)C1=O	56.2	-	-	.	29.0	-	25.6	-	-	NOD2-RIPK2 conf=45.2;BLA counter-2=38.6
C/C(=N\Nc1ccc([N+](=O)[O-])cc1)c1ccc(N)cc1	-	-	-	-	-	-	.	.	.
Cc1ccccc1-n1c(C)cc(/C=N/Nc2ccc([N+](=O)[O-])cn2)c1C	27.6	-	-	-	36.6	-	20.8	-	10.3	NOD2-RIPK2 conf=38.0;BLA counter-2=39.9
COc1ccc(-n2c(-c3ccccc3)cc3c2CCCC3=O)cc1	-	-	-	-	-	-	.	.	.
O=S(=O)(Nc1cccc2cccnc12)c1ccccc1	39	-	-	.	35	.	-	-	98	NOD2-RIPK2 conf=54;BLA counter-2=18
COc1ccc(C(=O)NC[C@H]2O[C@@H](n3cnc4c(N)ncnc43)[C@H](O)[C@@H]2O)cc1OC	-	-	-	.	.	-	.	.	.
Fc1ccc(-c2cc3nc4c(c(N5CCOCC5)n3n2)CCCC4)cc1	-	-	-	-	-	.	.	.	.
CC(C)C[C@H]1COc2cccc(F)c2S(=O)(=O)N1Cc1cn(Cc2ccc(C(F)(F)F)cc2)nn1	.	-	-	.	.	.	.	.	.
C[C@@H]1C[C@H]2[C@@H](Cc3ccccc3)C(=O)N3[C@H](c4ccccc4)[C@H](C)C[C@H]3[C@@H](Cc3ccccc3)C(=O)N2[C@@H]1c1ccccc1	.	-	-	.	.	.	.	.	.
CC[C@H]1C=C[C@@H](C(=O)NS(=O)(=O)c2ccc(C)cc2)N(C(C)=O)C1	.	-	-	.	.	.	.	.	.
CC(C)NC(=S)N/N=C/c1cc(Br)ccc1O	-	-	-	-	21	.	-	-	-
N#Cc1c([N+](=O)[O-])cc([N+](=O)[O-])cc1S(=O)(=O)Cc1ccccc1	86.4	-	-	.	46.3	-	40.1	-	98.2	NOD2-RIPK2 conf=92.2;BLA counter-2=33.7
Cc1ccc(-n2sc3cc(F)ccc3c2=O)c(C)c1	38.1	-	-	.	29.5	-	-	-	84.6	NOD2-RIPK2 conf=26.4;BLA counter-2=14.8
O=C1c2cccc3c(O)ccc(c23)C(=O)N1c1ccc(Cl)cc1	-	-	-	.	27	-	-	-	-
CCCCNC(=O)C[C@@H]1C[C@@]2(C(=O)OCC)CCCC=C2N(Cc2ccc3c(c2)OCO3)C1=O	-	-	-	.	.	-	.	.	.
c1ccc(C2=NC(c3ccccc3)N=C(c3ccccc3)N2)cc1	-	-	-	-	-	-	.	.	.
O=C(C(=O)N1CCC(CNS(=O)(=O)c2ccc(C(F)(F)F)cc2)CC1)c1cc2ccccc2o1	.	-	-	.	.	.	.	.	.
Cc1cc(NC(=O)c2c([N+](=O)[O-])cnn2C)no1	-	-	-	-	34	-	-	-	-
Cc1ccc(C2=CC(c3ccccc3)n3ncnc3N2)cc1 (configuration not stated)	52.1	-	-	.	40.8	.	-	-	-	NOD2-RIPK2 conf=-;BLA counter-2=21.1
COc1cc2c3nnc(-c4ccc(F)cc4)c-3cn(Cc3ccc(F)cc3)c2cc1OC	55.6	-	-	-	24.4	.	-	-	-	NOD2-RIPK2 conf=61.0;BLA counter-2=64.1
COc1ccc(/C=C/c2nc3cc(-c4ccccc4)ccc3o2)cc1O	23.0	-	-	-	21.5	.	-	-	11.3	NOD2-RIPK2 conf=-;BLA counter-2=27.2
Nc1nnnn1/N=C/c1cc(Cl)cc(Cl)c1O	-	-	-	.	23	-	24	-	-

Compound activity: PubChem, several laboratories
